Counter-ions that a name gives are not always drawn. ± gives the standard deviation of the averaged measurements.
The compounds below were run on DLD1 (assay: cell viability (CellTiter-Glo) relative to plate median (fraction of plate median); higher = more viable cells). Details: 10 µM; treatment time 24 h; reporter: TCF4/Wnt.
Method in brief: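 Colorectal cancer cells expressing a stably transduced lentiviral TCF/Wnt firefly luciferase reporter were treated in 384-well plates with kinase inhibitor library compounds at a final 10 µM for 24 h. Firefly luciferase or CellTiterGlo luminescence was then read on parallel plates. Well signals were normalised to the plate median (webcellHTS2, additive, no log transformation) and averaged over two independent replicates.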
Compound `OCCn1cc(-c2ccc3c(c2)CC/C3=N\O)c(-c2ccncc2)n1` has a cell viability of 0.992 ± 0.11.
`Cn1cc(-c2ccc3ncc(Cc4ccc5ncccc5c4)n3n2)cn1` gave a cell viability of 1.06 ± 0.094.
Work on `CNC(=O)c1cccc(-c2ccc3c(N4CCOC[C@@H]4C)nc(N4CCOC[C@@H]4C)nc3n2)c1` yielded a cell viability of 0.874 ± 0.045.
`CC(C)(C)Cn1c(N)nc2ccc(-c3[nH]c(C(C)(C)C)nc3-c3ccc(F)cc3)nc21` showed a cell viability of 0.931 ± 0.089.
Compound `C[C@]1(O)C[C@@H](c2nc(-c3ccc4ccc(-c5ccccc5)nc4c3)c3c(N)nccn32)C1` [Linsitinib (OSI-906)] has a cell viability of 0.856 ± 0.15.
Work on `CCN(CC)CCNC(=O)c1c(C)[nH]c(/C=C2\C(=O)Nc3ccc(F)cc32)c1C` [Sunitinib Malate (Sutent)] yielded a cell viability of 0.9685 ± 0.0035.
`COc1cc(Nc2ncc(F)c(Nc3ccc4c(n3)N(COP(=O)(O)O)C(=O)C(C)(C)O4)n2)cc(OC)c1OC` showed a cell viability of 0.896 ± 0.073.
`Cc1cc(C(C)Nc2ccccc2)c2nc(N3CCOCC3)cc(=O)n2c1` (stereo not given) gave a cell viability of 0.909 ± 0.04.
For `Cn1cc(-c2ccc3nnc(Sc4ccc5ncccc5c4)n3n2)cn1`, the cell viability was 0.9215 ± 0.0078.
With `N#Cc1c(O)c2c(-c3ccc(-c4ccccc4O)cc3)csc2[nH]c1=O` the cell viability was 1.13 ± 0.071.
With `C#Cc1cccc(Nc2ncnc3cc(OCCOC)c(OCCOC)cc23)c1` [Erlotinib HCl] the cell viability was 0.934 ± 0.034.
With `N#CC(=C(/N)Sc1ccccc1N)/C(C#N)=C(\N)Sc1ccccc1N` the cell viability was 1.003 ± 0.0099.
Work on `Nc1cccc(-c2cc3c(Oc4cccc(O)c4)ncnc3[nH]2)c1` yielded a cell viability of 1.06 ± 0.078.
`CCOc1cc2ncc(C#N)c(Nc3ccc(F)c(Cl)c3)c2cc1NC(=O)/C=C/CN(C)C` [Pelitinib (EKB-569)] gave a cell viability of 0.875 ± 0.081.
In the case of `Cc1cc(Nc2cc(CN3CCOCC3)c3nc(C)c(Cc4ccc(Cl)cc4F)n3n2)n[nH]1`, the cell viability is reported as 1.05 ± 0.064.
In the case of `CC[C@H](CO)Nc1nc(NCc2ccccc2)c2ncn(C(C)C)c2n1` [Roscovitine (Seliciclib, CYC202)], the cell viability is reported as 0.922 ± 0.0099.
In the case of `CO[C@H]1C[C@@H]2CC[C@@H](C)[C@@](O)(O2)C(=O)C(=O)N2CCCC[C@H]2C(=O)O[C@H]([C@H](C)C[C@@H]2CC[C@@H](OP(C)(C)=O)[C@H](OC)C2)CC(=O)[C@H](C)/C=C(\C)[C@@H](O)[C@@H](OC)C(=O)[C@H](C)C[C@H](C)/C=C/C=C/C=C/1C` [Deforolimus (Ridaforolimus)], the cell viability is reported as 1.08 ± 0.092.
Work on `O=C1NC(=O)[C@@H](c2cn3c4c(cccc24)CCC3)[C@@H]1c1c[nH]c2ccccc12` [ARQ 197 (Tivantinib)] yielded a cell viability of 1.01 ± 0.017.
`COc1cccc2cc(-c3nc([C@H]4CC[C@H](C(=O)O)CC4)n4ncnc(N)c34)[nH]c12` was tested, and the cell viability was 1.02 ± 0.056.
`CO[C@H]1C[C@@H]2CC[C@@H](C)[C@@](O)(O2)C(=O)C(=O)N2CCCC[C@H]2C(=O)O[C@H]([C@H](C)C[C@@H]2CC[C@@H](OC(=O)C(C)(CO)CO)[C@H](OC)C2)CC(=O)[C@H](C)/C=C(\C)[C@@H](O)[C@@H](OC)C(=O)[C@H](C)C[C@H](C)/C=C/C=C/C=C/1C` [Temsirolimus (Torisel)] was tested, and the cell viability was 1.115 ± 0.0071.
`CC(C)(O)CC(=O)NCCn1ccc2ncnc(Nc3ccc(Oc4cccc(C(F)(F)F)c4)c(Cl)c3)c21` showed a cell viability of 1.03 ± 0.089.
`CCCS(=O)(=O)Nc1ccc(F)c(C(=O)c2c[nH]c3ncc(Cl)cc23)c1F` gave a cell viability of 0.942 ± 0.074.
In the case of `O=C(O)c1ccc2c(c1)nc(Nc1cccc(Cl)c1)c1ccncc12` [cx-4945 (Silmitasertib)], the cell viability is reported as 0.955 ± 0.079.
In the case of `COc1cc2c(Oc3ccc(NC(=O)C4(C(=O)Nc5ccc(F)cc5)CC4)cc3F)ccnc2cc1OCCCN1CCOCC1`, the cell viability is reported as 0.875 ± 0.042.
With `CN(C)CCOc1ccc(-c2nc(-c3ccncc3)c(-c3ccc4c(c3)CC/C4=N\O)[nH]2)cc1` the cell viability was 1.14 ± 0.064.
In the case of `COc1cc2nccc(Oc3ccc(NC(=O)C4(C(=O)Nc5ccc(F)cc5)CC4)cc3)c2cc1OC` [XL-184 free base (Cabozantinib)], the cell viability is reported as 1.02 ± 0.05.
In the case of `CN1CC[C@H](c2c(O)cc(O)c3c(=O)cc(-c4ccccc4Cl)oc23)[C@H](O)C1` [Flavopiridol hydrochloride], the cell viability is reported as 1.24 ± 0.092.
Compound `S=C(NCc1ccc2c(c1)OCO2)N1CCN(c2ncnc3c2oc2ccccc23)CC1` [Amuvatinib (MP-470)] has a cell viability of 1.03 ± 0.091.
Compound `Cn1cnc(N)c2ncnc1-2` [3-Methyladenine] has a cell viability of 1.11 ± 0.12.
In the case of `Clc1ccc(Nc2nnc(Cc3ccncc3)c3ccccc23)cc1` [Vatalanib dihydrochloride (PTK787)], the cell viability is reported as 0.978 ± 0.011.
`O=c1cc(-c2cccc3c2Sc2ccccc2S3)oc(N2CCOCC2)c1` was tested, and the cell viability was 0.999 ± 0.03.
Work on `CN1CCN(CCOc2cc(OC3CCOCC3)c3c(Nc4c(Cl)ccc5c4OCO5)ncnc3c2)CC1` [Saracatinib (AZD0530)] yielded a cell viability of 0.874 ± 0.066.
In the case of `CNC(=O)Nc1ccc(-c2nc(N3CC4CCC(C3)O4)c3cnn(C4CCC5(CC4)OCCO5)c3n2)cc1`, the cell viability is reported as 0.998 ± 0.045.
With `CO[C@H]1C[C@@H]2CC[C@@H](C)[C@@](O)(O2)C(=O)C(=O)N2CCCC[C@H]2C(=O)O[C@H]([C@H](C)C[C@@H]2CC[C@@H](OCCO)[C@H](OC)C2)CC(=O)[C@H](C)/C=C(\C)[C@@H](O)[C@@H](OC)C(=O)[C@H](C)C[C@H](C)/C=C/C=C/C=C/1C` [Everolimus (RAD001)] the cell viability was 1.02 ± 0.028.
`N#C/C(=C\c1ccc(O)c(O)c1)C(=O)NCc1ccccc1` showed a cell viability of 0.946 ± 0.031.
For `Cc1cc(CN2CCN(c3c(Br)cnc4nc(-c5ccc(N6CCN(C)CC6)cc5)[nH]c34)CC2)no1`, the cell viability was 1.01 ± 0.021.
Work on `COc1cc2ncnc(Nc3cccc(Cl)c3)c2cc1OC` [AG-1478 (Tyrphostin AG-1478)] yielded a cell viability of 1 ± 0.053.
For `Cc1c(NC(=O)OC[C@@H]2COCCN2)cn2ncnc(Nc3ccc4c(cnn4Cc4cccc(F)c4)c3)c12`, the cell viability was 0.97 ± 0.17.
Compound `CCCS(=O)(=O)Nc1ccc(F)c(C(=O)c2c[nH]c3ncc(-c4ccc(Cl)cc4)cc23)c1F` [Vemurafenib (PLX4032)] has a cell viability of 0.976 ± 0.023.
Work on `COc1ccc(-c2cc3c(C)nc(N)nc3n([C@H]3CC[C@H](OCCO)CC3)c2=O)cn1` yielded a cell viability of 0.944 ± 0.028.

— the supplement of paper PMC6522484
